Screens: PubChem, National Center for Advancing Translational Sciences (NCATS)
Shown are actives, neighbours in structure and some others; about 21% of the full set was active somewhere.
CHX counter = Cycloheximide Counterscreen for Small Molecule Inhibitors of Shiga Toxin | cell reporter, cycloheximide protein synthesis inhibition counterscreen | max response, % | 300,000 tested, 12% active | AID 2314, 2010; in the data active = max response mostly above about 13%, no sharp cut-off; inactive = mostly below about 14%; also: read at 38.3 µM for the half of the compounds with a filed dose; 0% is about no effect
Sm TGR block = qHTS Assay for the Inhibitors of Schistosoma Mansoni Peroxiredoxins; purified TGR, DTNB reduction, TNB absorbance 405 nm; Potency, µM (top dose mostly 114 µM), inactives show at the top dose activity change, negative = inhibition, hits mostly inhibitors; 360,000 tested, 3% active; AID 485364, 2010; also: potency is read from the fitted curve at half-maximal effect; % is scaled to controls: 0 for no effect and ±100 for the full control effect; nearly all actives have a fitted effect of over 60% in size
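TGR 20 nM + NADPH 100 uM (dispensed conc.), cpd preinc 15 min RT; start with NADPH (500 uM addition) then DTNB (15 mM addition). Kinetic TNB absorbance, 405 nm filter. Four-parameter Hill fit across titration.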
Pf growth 48h = Primary qHTS for delayed death inhibitors of the malarial parasite plastid, 48 hour incubation. Potency, µM (titrated, usually from 28.7 µM), inactives show at the top dose activity change, negative = inhibition, hits mostly inhibitors. P. falciparum luciferase growth in erythrocytes, 48 h. AID 504832, 2011. 310,000 tested, 5.9% active; also: potency is read from the fitted curve at half-maximal effect; % is scaled to controls: 0 for no effect and ±100 for the full control effect
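Compounds are pin-transferred into medium, infected erythrocytes (2% hematocrit, 0.1% parasitemia final) are added, and plates sit one parasite generation at 37 C in 5% CO2. Detection reagent is then added and luminescence measured.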
Pf growth 96h = Primary qHTS for delayed death inhibitors of the malarial parasite plastid, 96 hour incubation | P. falciparum luciferase reporter growth, 96 h | Potency, µM (doses to about 28.7 µM), without a hit: at the top dose activity change, negative = inhibition, most hits filed as inhibitors | 320,000 tested, 6.9% active | AID 504834, 2011; also: potency is read from the fitted curve at half-maximal effect; % is scaled to controls: 0 for no effect and ±100 for the full control effect
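Infected RBCs, 2% Hct / 0.05% parasitemia final; luciferase-reporter P. falciparum; cpd 96 h, 37 C, 5% CO2; luciferase detection reagent; luminescence.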
NS1 function inh = qHTS Assay for Inhibitors of Influenza NS1 Protein Function | 270,000 tested, 0.4% active | Potency, µM (series often up to 46.1 µM), for inactives: top-dose activity, positive = more growth | AID 2326, 2010; calls by dose curve; also: potency is read from the fitted curve at half-maximal effect; actives are rising curves; nearly all actives have a fitted effect of over 50% in size
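S. cerevisiae expressing influenza A NS1, grown in glucose, washed, then diluted 1:100 into pH 6.0 -URA galactose medium with 23 nl compound. Growth recovery read as OD600; NS1-free strain serves as control.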
Shiga toxin inh = A qHTS for Small Molecule Inhibitors of Shiga Toxin; 290,000 tested, 9.2% active; inhibition, % at 38.7 µM; Vero cells, Shiga toxin protein synthesis inhibition reporter; in the data active = inhibition mostly above about 28%, no sharp cut-off; inactive = mostly below about 43%; also: 0% is about no effect
* hit, by the source's call; ? = inconclusive; · = not tested or not shown; [ ] = another dose, or the depositor's remark. Unless noted, calls follow the shape of the dose curve; as a rule, active = well fitted curve in the direction sought with a large enough effect; inconclusive = small, poorly fitted or top-dose-only effect, or another doubt; inactive = no such curve, though single readings can be large; an effect the other way counts as inactive or inconclusive.

SMILES	CHX counter	Sm TGR block	Pf growth 48h	Pf growth 96h	NS1 function inh	Shiga toxin inh
CC(C)OC(=O)CSc1nnc(-c2cnccn2)n1-c1ccc(Cl)cc1	6.8	4.0%	?	14.7µM*	-94.1%	-12.5
Cc1ccc2oc(=O)c(/C=C(\O)c3ccccc3)nc2c1	1.6	-17.3%	16.6%	23.5%	·	19.5
Cc1nc2ccccc2nc1OCc1ccccc1	18.3*	-4.2%	15.7%	28.7%	-20.1%	24.7
COc1ccc(Nc2ccc([N+](=O)[O-])cn2)cc1	36.7*	-0.5%	73.5%	-17.4%	-22.7%	37.8*
O=C(CSc1nc2ccccc2nc1N1CCCCC1)N1CCN(c2ccccc2)CC1	-1.7	5.1%	?	43.7%	29.6%	-5.2
CCN(C(=O)c1cc2ccccc2oc1=O)c1ccccc1	24.3*	1.0%	·	·	-9.4%	42.1
O=C(CSc1nc2c([nH]c3ccccc32)c(=O)n1-c1cccc(Cl)c1)NCc1ccccc1	·	-0.6%	·	·	·	·
Cc1nc(N)nc(COc2ccccc2)n1	36.8*	12.6%	42.9%	108.2%	-0.7%	46.0*
CC(C)c1ccc(NC2CCCN(C(=O)CC3CCCC3)C2)cc1 (stereo not given)	10.8	-1.1%	?	?	-68.5%	30.4
Cc1ccc(Cl)cc1NC(=S)N(Cc1ccco1)C(C)c1cccs1 (stereo not given)	0.1	-8.9%	14.7µM*	?	·	5.8
COC(=O)c1ccc(NC(=O)Nc2ccc(F)cc2)cc1	25.6*	1.8%	?	?	-116.6%	107.2*
CC1CCN(S(=O)(=O)N2CCC(C(=O)NCc3cccnc3)CC2)CC1	-0.5	-3.7%	?	-11.9%	-5.1%	-3.7
O=C(OC1CCN(c2ncc(C(F)(F)F)cc2Cl)CC1)c1ccc(Cl)cc1	-1.4	12.8%	-10.5%	26.6%	-1.7%	-6.3
Nc1nonc1C(=O)OCC(=O)c1ccc(Cl)cc1	-2.6	-21.4%	13.8%	0.2%	0.6%	-10.4
CCCOP(=O)(c1ccc(N(C)C)cc1)C(O)c1ccccc1OC (stereo not given)	-4.0	-27.9%	1.0%	8.1%	-0.2%	17.0
CCOC(=O)C1(CCOc2ccccc2)CCN(Cc2ccc(O)c(OC)c2)CC1	-4.0	?	11.7µM*	-24.3%	6.9%	-27.7
Cc1nc2c(cnn2-c2ccccc2Cl)c(=O)n1-c1ccc(C(C)C)cc1	-2.6	2.7%	·	2.62µM*	-84.0%	-3.6
O=C(Nc1ccc(F)cc1)c1cc2cc(Cl)ccc2[nH]1	16.5*	-7.0%	·	-5.2%	-5.1%	32.5*
COC(=O)c1cc(OC)c(OC)cc1NC(=S)Nc1cc(Cl)ccc1OC	2.3	6.2%	-7.6%	?	12.7%	-18.7
O=C(Cc1nc2ccccc2[nH]1)c1cccc([N+](=O)[O-])c1	37.5*	-17.8%	11.7µM*	?	6.7%	70.0*
CCc1ccc(NC(=O)COC(=O)c2ccc(Cl)c(S(=O)(=O)N3CCCCCC3)c2)cc1	-2.8	0.2%	10.9%	25.5%	23.5%	-4.5
CN(C)C(=O)c1ccc(NC(=O)CSc2nnc(-c3ccc4c(c3)OCO4)o2)cc1	·	1.2%	0.9%	?	·	·
CCCCn1cc(S(=O)(=O)c2ccc(OC)cc2)c(=O)c2cc(F)c(F)cc21	·	-8.6%	·	·	·	·
CCOc1ccccc1N1CCN(C(=O)c2ccc(S(=O)(=O)Nc3ccccc3)cc2)CC1	·	14.3%	?	9.28µM*	·	·
Cc1ccc(C(=O)OCC(=O)NNC(=O)COc2ccc(Cl)cc2)c(O)c1	·	-1.8%	-16.8%	33.1%	·	·
COc1ccc(/C=N/N2CCN(C)CC2)c(OC)c1OC	4.7	50.1µM*	0.0%	-16.6%	·	10.2
COc1cccc(C(=O)/C=C/Nc2ccc(S(=O)(=O)Nc3ncccn3)cc2)c1	42.8*	-9.8%	29.7%	?	2.6%	103.0*
